In the library only some 6.6% were active in any assay of this set; here they are far more common.
CSC inhib = cancer stem cell viability inhibitors, primary screen, luminescence | inhibition, % at 7.5 µM | cancer stem cell-like cells viability | 300,000 compounds, 1.1% hits; in the data active = inhibition above about 75%; inconclusive = no clear call, values can overlap the other calls; tested in HMLE shEcad cells
Gli-Sufu antag = Gli-Sufu pathway antagonists, primary screen, luciferase luminescence, Sufu-KO-LIGHT cells, uHTS; Sufu-KO-LIGHT fibroblasts, Gli luciferase reporter luminescence; inhibition, % at 5 µM; 340,000 compounds, 0.74% hits; AID 588413, 2011;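 active = inhibition above about 55%, limit read from the data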;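 note: 0% = DMSO-treated cells and 100% = wells with medium but no cells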
NR3A LBD binder = binders of NR3A ligand-binding domain, primary screen, biophysical, differential scanning fluorimetry, uHTS; NR3A LBD differential scanning fluorimetry, Tm shift; 0% = protein alone, 100% = glycine-bound protein; 340,000 compounds, 2.5% hits; Tm shift relative to glycine control, % at 25 µM; Glutamate receptor ionotropic, NMDA 3A (GRIN3A) ligand-binding domain;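 active = melting temperature shift of at least 10% of the positive control shift, at one fixed dose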
Mdm2 MdmX PPI = inhibitors of human Mdm2-MdmX association, primary screen, cell-based, luminescence, split luciferase, SaOS-2, uHTS; SaOS-2 split-luciferase Mdm2/MdmX complementation; inhibition, % at 8 µM; AID 485346, 2010; 330,000 compounds, 3% hits; Protein Mdm4 (Homo sapiens) + E3 ubiquitin-protein ligase Mdm2 (Homo sapiens), …;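 active = inhibition of at least 50% at 8 µM in the primary screen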
MPTP block = mitochondrial permeability transition pore inhibitors, primary screen, biochemical, isolated mouse mitochondria, absorbance; 360,000 compounds, 1.4% hits; inhibition, % at 10 µM; AID 602449, 2012; Ca2+ swelling absorbance, 30 min;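 active = inhibition of 50% or more, scaled per plate between neutral and stimulator controls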;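 note: 0% = DMSO wells given calcium and 100% = 1 mM EGTA wells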
Beta apoptosis = inhibitors of cytokine-induced beta cell apoptosis, primary screen, luminescence; INS-1E cytokine-induced death, ATP luminescence, 48 h; percent of positive-control rescue, neutral wells zero; 300,000 compounds, 0.8% hits; protection from apoptosis, % (concentration not given with the values);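 active = Every replicate reaches about 75%, or at least half do and their mean reaches it too, limit read from the data; inconclusive = At least half of replicates reach the limit but their mean does not; inactive = Under half of replicates reach the limit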;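 note: 0% = cytokine-treated negative control wells and 100% = positive control rescue; higher means more ATP so stronger rescue from cytokine killing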
Active calls of the source: *; ? = inconclusive; · = no result shown.

SMILES	CSC inhib	Gli-Sufu antag	NR3A LBD binder	Mdm2 MdmX PPI	MPTP block	Beta apoptosis
C#CCOc1ccc2ccccc2c1/C=C(/C#N)c1ccc(C(=O)O)cc1	65	21	1	-18	1	-4
COC(=O)CC1Sc2ccccc2NC1=O (stereo unspecified)	-17	9	14*	10	0	-3
CCCOc1ccc(C(=O)NNC(=S)NC(=O)c2cc(-c3ccccc3)nc3ccccc23)cc1	22	-9	18*	26	30	-3
CC(Oc1ccc(Br)cc1)c1nc2c3ccccc3nc(=S)n2[nH]1 (stereo unspecified)	15	0	-3	9	6	99*
CCN(CC(=O)NC1CCS(=O)(=O)C1)S(=O)(=O)c1c(C)c(C)cc(C)c1C (stereo unspecified)	4	-20	1	8	-2	-5
CCOc1cc(/C=N/NC(=O)c2cc(-c3cccc(OC)c3)nc3ccccc23)ccc1O	6	7	5	-8	3	99*
CN(CC1CCN(CCc2cccc(C(F)(F)F)c2)CC1)C(=O)c1ccc(F)cc1	17	37	3	7	4	-8
CC(C(=O)O)c1ccc(-c2ccccc2)c(F)c1 (stereo unspecified)	7	0	-1	18	0	-5
COCCn1c(C)cc(C(=O)CSc2nc3ccccc3c(=O)n2Cc2ccco2)c1C	14	-99	12*	37	2	5
COCCn1c(C)cc(C2=NNC(=Nc3ccc(Cl)cc3Cl)SC2)c1C	-2	-3	1	29	1	0
COc1cccc(CN2CCC2(C)C(=O)Nc2cccc(Oc3ccccc3)c2)c1OC (stereo unspecified)	·	·	·	·	1	·
C/C(=N\NC(=O)c1nnn(-c2nonc2N)c1CN(C)c1ccccc1)c1cccc(O)c1	-4	-1	5	24	0	1
CCCc1cc2c(=O)c(-c3ccc4c(c3)OCCO4)coc2cc1OC(=O)c1ccco1	89*	-56	0	-205	5	4
O=C(O)c1ccccc1-c1nnc2c(Cl)cc(C(F)(F)F)cn12	-5	0	2	5	0	-1
CCc1ccc(C2=NNC(=Nc3cccc(S(=O)(=O)N(C)C)c3)SC2)cc1	10	26	0	36	0	120*
CCCN(CCC)S(=O)(=O)c1ccc(C(=O)OCCN2C(=O)c3cccc4c(N5CCOCC5)ccc(c34)C2=O)cc1	-3	-2	17*	41	3	1
CNc1nc2c3ccccc3n(C(C)=O)c2s1	-12	-2	18*	-1	0	-3
CCN(CC)CCN1C(=O)c2ccccc2NC1c1ccc(C)cc1 (stereo unspecified)	-7	-2	14*	17	1	-2
C[C@@H](O)CNC(=O)c1[nH]cnc1C(=O)Nc1ccc(CNC(=O)OC(C)(C)C)cc1	·	·	·	·	0	·
Cn1c(=O)[nH]c(=O)c2c1nc(SCCN1CCCCC1)n2Cc1ccccc1	-6	2	12*	-22	-2	2
COc1ccc(CCNC(=O)c2cc(-c3cc(Cl)ccc3O)n[nH]2)cc1OC	·	9	10*	38	43	4
CCC(C)n1c(SCc2ccccc2)nc2ccsc2c1=O (stereo unspecified)	34	9	11*	15	3	10
COc1ccc(NC(=O)c2cccc(N3C(=O)C4C5C=CC(C6CC56)C4C3=O)c2)cc1 (stereo unspecified)	-9	14	23*	33	1	0
Cc1cccc(-n2ncc3c2CCCC3NC(=O)c2ccc[n+]([O-])c2)c1C (stereo unspecified)	-3	40	-2	26	0	-3
NNc1nc2c(F)cccc2s1	19	15	-4	3	5	5
SMILES	CSC inhib	Gli-Sufu antag	NR3A LBD binder	Mdm2 MdmX PPI	MPTP block	Beta apoptosis
CCCCCCCCOC(=O)c1c(CSC(=N)N)n(C)c2cc(Br)c(OC(C)=O)cc12	76*	23	40*	-5	0	-1
CCCC(=O)NC1=C(Cl)C(=O)c2ccccc2C1=O	·	1	-12	·	23	·
CCN(C(=O)COC(=O)CCCOc1ccccc1)c1c(N)n(Cc2ccccc2)c(=O)[nH]c1=O	-4	-9	2	13	0	-4
O=C(N/N=C/c1ccccn1)c1cc(-c2ccc(Cl)s2)[nH]n1	-7	-3	6	1	1	-1
Cc1ccnc(NC(c2ccccc2)c2ccc3cccnc3c2O)c1 (stereo unspecified)	·	-7	148*	·	2	·
CC(CNC(=O)c1ccc(OC2CCN(Cc3ccccn3)CC2)cc1)Oc1cccnc1 (stereo unspecified)	-8	12	3	6	0	100*
O=C(Cc1cccs1)Nc1ccc(-c2nc3ccccc3[nH]2)cc1	·	-47	32*	-112	0	9
CCCCN1CC(COCc2ccccc2)Oc2cccc(Oc3ccc(F)cc3)c2S1(=O)=O (stereo unspecified)	·	-3	13*	·	-1	·
O=C(O)CCS(=O)(=O)c1nc(-c2cccs2)cc(C(F)(F)F)n1	3	6	0	9	-2	-9
CCc1nonc1NC(=O)c1oc2ccc(F)cc2c1C	·	-3	-2	-18	-1	·
O=C(Nc1ccc(Cl)cc1)c1ccc2ncsc2c1	·	-72	24*	-54	2	·
O=C(O)c1cc(NN=Nc2cccc([N+](=O)[O-])c2)cc([N+](=O)[O-])c1	-6	1	4	-4	2	2
Cc1cccc(N2CCN(C(=O)c3cc4n(n3)C(C(F)(F)F)CC(c3ccco3)N4)CC2)c1C (stereo unspecified)	84*	-20	1	49	-4	-3
Cc1cccc(C)c1NC(=O)CCCSc1nnnn1C	8	4	-1	-4	0	·
O=C(N/N=C/c1ccc2c(c1)OCO2)c1cc(-c2ccc(F)cc2)nc2ccccc12	55	-30	25*	34	7	1
COc1cc(/C=N/NC(=O)c2ccc(CN(C)S(=O)(=O)c3ccc(C)cc3)cc2)ccc1O	78*	5	6	18	-1	8
CCCCOc1ccc(/C=C/C(=O)Nc2ccc(C(N)=O)cc2)cc1	-3	-3	22*	-2	1	9
CCOC(=O)Nc1ccc2c(c1)N(C(=O)N1CCN(C)CC1)c1ccccc1S2	5	-4	-5	23	-2	2
CC(=O)c1cccc(NC(=O)CCS(=O)(=O)c2cc3c(cc2C)NC(=O)CO3)c1	8	0	53*	-6	-1	1
O=C(CCc1ccccc1)N/N=C/c1cccc(O)c1	-3	-1	-14	27	-3	-3
CCOc1ccc(NC(=O)CCn2ccnc2)cc1	·	3	-2	-16	1	·
